# Source: PubChem
# D2 PAM-1: D2 dopamine receptor (human) potentiation; potentiation, % at 10 µM; HEK293 T-REx D2, calcium flux, EC20 dopamine potentiation; 340,000 tested, 0.34% active; P14416;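 active = potentiation over 3 SD above the plate norm, cut at about 30% in these data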; note: 0% is about no effect
# Target sequence (P14416 whole entry, looked up): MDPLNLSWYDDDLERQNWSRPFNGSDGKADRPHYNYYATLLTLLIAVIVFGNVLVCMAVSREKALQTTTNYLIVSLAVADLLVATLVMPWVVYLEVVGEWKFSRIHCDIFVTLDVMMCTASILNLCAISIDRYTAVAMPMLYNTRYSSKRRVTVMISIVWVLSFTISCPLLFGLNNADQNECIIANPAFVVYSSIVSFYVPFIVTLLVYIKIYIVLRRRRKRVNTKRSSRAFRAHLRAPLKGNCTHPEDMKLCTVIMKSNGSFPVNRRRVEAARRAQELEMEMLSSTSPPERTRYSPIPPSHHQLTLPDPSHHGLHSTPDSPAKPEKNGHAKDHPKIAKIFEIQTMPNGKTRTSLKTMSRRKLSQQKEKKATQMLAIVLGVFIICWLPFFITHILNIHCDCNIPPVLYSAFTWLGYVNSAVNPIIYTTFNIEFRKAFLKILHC
#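 Calcium flux readout, no-wash dye, 1 read/s. Inducible HEK293 Trex D2 line, overnight 30 C. Compound alone 180 s (agonist flags), then EC20 dopamine, another 180 s to score potentiation.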
# D2 PAM-2: potentiates the human D2 dopamine receptor allosterically; P14416; potentiation, % (concentration not given with the values); AID 624464; 360,000 tested, 0.23% active; DiscoveRx D2 beta-arrestin cells, luminescence, 90 min; 100% = 57 uM dopamine signal; in the data active = potentiation above about 50%; inconclusive = mostly about 30% to 49%
#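 PathHunter D2 cells, attached overnight at 37 deg C, received compound in DMSO plus dopamine at EC20 (50 nM final) for 90 min at 37 deg C. Beta-arrestin recruitment was read as luminescence after 1 h with detection reagent at ambient temperature.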
# D2 ag-1: agonists of human D2 dopamine receptor (beta-arrestin); P14416; DiscoveRx PathHunter D2 beta-arrestin, luminescence, 90 min; 100% = 57 uM dopamine signal; activation, % (test concentration not listed); 360,000 tested, 0.084% active; AID 624465; in the data active = activation above about 40%; inconclusive = between about 15% and that limit
#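 DiscoveRx PathHunter D2 beta-arrestin cells (2,100/well) attached overnight, then compound-stimulated 90 min at 37 C in HBSS/10 mM HEPES/0.1% Tween-20 buffer; beta-galactosidase complementation read by luminescence after 1 h at ambient temperature. Dopamine 57 uM final (EC100) as control.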
# D2 antag: antagonists of human D2 dopamine receptor. HEK293 TREx D2 cells, calcium flux, dopamine EC80. inhibition, % at 10 µM. 340,000 tested, 2% active; in the data active = inhibition above about 30%; inactive = below that, where a call was filed; note: 0% is about no effect
#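 Read-out: kinetic calcium fluorescence (1 cycle/s) in inducible HEK293 T-REx D2 cells after an EC80 dopamine addition that followed 180 s compound preincubation. Loss of the dopamine response indicates antagonism.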
# D2 ag-2: agonists of human D2 dopamine receptor. 340,000 tested, 0.53% active. HEK293 T-REx D2 cells, calcium flux agonist mode. P14416. activation, % at 2 µM;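 active = activation over 3 SD above normal in the single-dose calcium agonist read, cut at about 30% in these data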; note: 0% is about no effect
#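 Tetracycline-induced HEK293 T-REx cells with force-coupled D2 receptor, plated overnight at 30 C, loaded with no-wash calcium dye. After a 10 s baseline, compound was pin-added and calcium flux read kinetically for 180 s; calcium rises flagged agonists.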
# D3 arrestin ag: activates human D3 dopamine receptor beta-arrestin recruitment; shares compounds with D2 ag-2; DiscoveRx D3 beta-arrestin cells, luminescence, 90 min; Potency, µM (series often up to 76.9 µM), for the others: at the highest dose activation, actives largely listed as activators; 2,300 tested, 4% active; AID 720506;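 note: potency is the fitted concentration of half-maximal effect; 100% = dopamine control response; nearly all actives have a fitted effect of over 70% in size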
# D2 ag-3: counter-screen for D3 agonists: human D2 dopamine receptor agonism; shares compounds with D2 ag-2; DiscoveRx PathHunter D2 beta-arrestin, luminescence, 90 min; response scale: percent relative to full dopamine signal; Potency, µM (doses to about 76.9 µM), inactives show at the top dose activation, actives largely listed as activators; 2,300 tested, 5.9% active; note: potency is the fitted concentration of half-maximal effect; % of control where 0% means no effect; nearly all actives have a fitted effect of over 70% in size
# * marks the source's active call; other numbers are inactive results; ? = inconclusive; · = no result given. An excerpt weighted towards active compounds, which were near 2.4% of everything screened. Unless noted, calls come from the whole dose curve; as a rule, active = well fitted activation curve with a large enough effect; inconclusive = small, poorly fitted or top-dose-only effect; inactive = flat fitted curve, though single readings scatter.
SMILES,D2 PAM-1,D2 PAM-2,D2 ag-1,D2 antag,D2 ag-2,D3 arrestin ag,D2 ag-3
CCOC(=O)C1(CCOc2ccccc2)CCN(Cc2ccc(COC)o2)CC1,-14,-15,-2,-3,-1,·,·
COc1ccc(OCC(O)CN2CCN(c3ccc(OC)cc3)CC2)cc1 (stereo unspecified),8,-39,-5,-6,2,·,·
Cc1ccc2onc(CNC(=O)N3CCN(c4cccc(C)c4C)CC3)c2c1,1,·,·,·,0,·,·
CCOCCCn1c(=S)[nH]c2cc(C(=O)NCCN(CC)CC)ccc2c1=O,-12,1,9,·,·,-8%,12%
Cn1c(=O)c2cc(S(=O)(=O)NC(Cc3ccccc3)C(=O)Nc3ccc(F)cc3)ccc2n(C)c1=O (stereo unspecified),4,·,·,·,-1,·,·
CCOC(=O)N1CCN(CC(=O)Nc2ccc(Oc3ccccc3)cc2)CC1,-24,22,44*,43*,56*,?,?
Cc1ccc(-n2nc3c(=O)n(CC(=O)NCc4ccccn4)nc(C)c3c2C)cc1,-17,-6,0,-5,52*,-6%,-3%
CC1=C(C(=O)OC2CCCCC2)C(c2cccnc2)n2nnnc2N1 (stereo unspecified),-19,-2,0,-4,61*,18%,11%
C(#Cc1ccccc1)CN1CCN(c2ccccn2)CC1,-17,-10,5,20,45*,10%,11%
O=C(CN1CCN(C(=O)c2ccco2)CC1)Nc1cccc(S(=O)(=O)N2CCCC2)c1,2,3,6,13,30,17%,17%
O=C(Nc1ccccc1N1CCOCC1)c1cc(-c2ccco2)nc2ccccc12,7,16,2,2,0,·,·
CCn1c(SCC(=O)N2CCC(C)CC2)nnc1-c1ccccc1O,16,·,·,·,0,·,·
CCc1cccc(-n2c(=O)c3cccnc3n2CC(=O)NCc2ccc(C)cc2)c1,-3,·,·,·,1,·,·
CC(=O)NCCn1c(SCc2ccc(C)cc2)nc2ccccc2c1=O,-1,7,-2,-4,0,·,·
Cc1oc(-c2cccs2)nc1CN1CC[C@@](O)(c2ccccc2)[C@H]2CCCC[C@@H]21,-9,-14,-1,14,0,·,·
CCc1ccc(NC(=O)CC2C(=O)N(c3cccc(C)c3)C(=O)N2CCC(C)C)cc1 (stereo unspecified),-4,·,·,·,0,·,·
c1ccc(CCNCC2COc3ccccc3O2)cc1 (stereo unspecified),-22,-13,4,24,32*,2%,3%
CCN(C#N)c1nc(NC(C)C)nc(NC(C)(C)C)n1,-15,-3,-4,-6,40*,-10%,-2%
O=C(CCN1CCCC1Cc1ccccc1)c1ccc2c(c1)OCCO2 (stereo unspecified),-28,-18,7,109*,82*,?,?
O=C(NC(=S)N1CCN(C/C=C/c2ccccc2)CC1)c1ccco1,-18,-15,-5,9,48*,1%,-2%
CN1CCC(OC(c2ccccc2)c2ccccc2)CC1,-22,-25,-3,-17,-2,·,·
c1nc(N2CCN(Cc3ccc4c(c3)OCO4)CC2)c2[nH]cnc2n1,·,81*,9,·,·,16%,2.8µM*
COc1cccc(CN2CCN(C(=O)c3cccs3)CC2)c1OC,-25,-4,?,71*,90*,?,?
O=C(Nc1ccc(F)cc1)c1ccc2ncsc2c1,-6,-3,6,18,0,·,·
COc1ccc(/C=N/NC(=O)COc2ccc3ccccc3c2)c(C(=O)O)c1OC,12,-2,-7,7,1,·,·
SMILES,D2 PAM-1,D2 PAM-2,D2 ag-1,D2 antag,D2 ag-2,D3 arrestin ag,D2 ag-3
COc1cccc(C(=O)NC2CC3CCCC(C2)N3CC(=O)Nc2ccccc2C(F)(F)F)c1 (stereo unspecified),-16,-5,1,-21,1,·,·
CCOC(=O)CSc1nc(-c2ccc(F)cc2)cc(C(F)(F)F)c1C#N,5,·,·,·,0,·,·
COc1ccc2c(CNCCc3ccccc3)c(C(=O)O)n(Cc3cccc(F)c3)c2c1,-8,·,·,·,0,·,·
CCCc1ccc(OCC(O)CN2CCN(c3ccccc3)CC2)cc1 (stereo unspecified),-26,-7,?,69*,62*,-6%,?
CC(C)c1noc(-c2ccccc2OCC(=O)Nc2ccc([N+](=O)[O-])cc2)n1,4,·,·,·,0,·,·
O=C(NCc1cccc(Cl)c1)c1ccc(NC(=O)N2CC3CCCN3c3ccccc32)cc1 (stereo unspecified),-5,·,·,·,0,·,·
CCOC(=O)N1CCC(NC(=O)CCS(=O)(=O)c2ccc3c(c2)CCN3C(=O)CC)CC1,-21,4,?,73*,66*,12%,?
CC(=O)c1ccc(NC(=O)CCc2c(C)nn(-c3ccc4nncn4n3)c2C)cc1,-1,·,·,·,·,·,·
CCC(C(=O)Nc1ccc(C(C)=O)cc1)n1c(C)c2cnn(-c3ccccc3)c(=O)c2c1C (stereo unspecified),-4,·,·,·,2,·,·
O=C(NCCc1ccccc1)c1ccc(-c2ccccc2C(F)(F)F)o1,-19,-17,0,-8,-1,·,·
O=C(C1=C(O)/C(=C/c2ccc(O)cc2)CCC1)C(F)(F)F,2,-11,-7,23,1,-21%,-4%
Cc1noc(C)c1S(=O)(=O)NCCc1csc2nc(-c3ccc(F)cc3)nn12,-3,·,·,·,1,·,·
CCn1ccc2cc(S(=O)(=O)N3CCCN(C(=O)NCC(=O)OC)CC3)ccc21,-4,·,·,·,·,·,·
COc1cccc(-n2cc(CN(C)Cc3nc(Cc4cccc(F)c4)no3)cn2)c1,-3,-3,6,-3,16,4%,1%
COCc1cc(C)nc(OCC(=O)N/N=C/c2ccc(O)cc2)c1C#N,-18,-19,-4,0,50*,5%,1%
COC(=O)c1cc(NC(=O)CN(c2cccc(OC)c2)S(=O)(=O)c2ccccc2)ccc1Cl,3,-11,-2,13,2,·,·
Cc1ccc(NC(=O)CCN2C(=O)c3ccccc3C2=O)c(C)c1,·,-9,-2,·,·,·,·
COc1ccc(-c2nc(CN3CCN(C(=O)c4ccco4)CC3)c(C)o2)c(F)c1,-16,15,?,25,61*,?,?
COc1cccc(-c2c(C(=O)N/N=C(\C)c3cccs3)nnn2-c2nonc2N)c1,-2,-6,-2,3,37*,-8%,-4%
